Screening data as filed in PubChem.
N370S GC: qHTS Assay for Inhibitors and Activators of N370S glucocerebrosidase as a Potential Chaperone Treatment of Gaucher Disease; Lysosomal acid glucosylceramidase (Homo sapiens), P04062; N370S GC spleen homogenate, 4MU-glucoside fluorescence; Potency, µM (top dose mostly 59.4 µM), for the others: at the highest dose activity change, negative = inhibition, most hits filed as inhibitors; 330,000 compounds, 0.092% hits; AID 2101, 2009;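 further: potency means the concentration at half of the fitted maximal effect; 0% = full enzyme activity and -100% = no enzyme basal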
GLA inh pH 4.5: qHTS Assay for Inhibitors of Human alpha-Galactosidase at pH 4.5; 230,000 tested, under 10 active; activity change, negative = inhibition, % at 105 µM; purified enzyme, 4-MU-alpha-Gal fluorescence, pH 4.5; Alpha-galactosidase A (Homo sapiens), P06280;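 further: 0% = full activity with enzyme and -100% = basal without enzyme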
GAA inh: qHTS Assay for Inhibitors of Human alpha-Glucosidase as a Potential Chaperone Treatment of Pompe Disease; Lysosomal alpha-glucosidase (Homo sapiens), P10253; purified human GAA, 4-MU-alpha-glucoside fluorescence; Potency, µM (highest dose often 76.9 µM), for inactives: at the top dose activity change, negative = inhibition, most hits filed as inhibitors; 200,000 compounds, 0.005% hits; AID 1466, 2008;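 further: potency means the concentration at half of the fitted maximal effect; plate controls were uninhibited enzyme wells for no effect and no-enzyme background for full effect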
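Read-out is 4-methylumbelliferone fluorescence (Ex 365/Em 440 nm) after NaOH/glycine stop at pH 10. Enzyme 4 nM, substrate 400 uM, pH 5.0 citrate buffer, 20 min room temperature; AC50 from Hill-equation concentration-response.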
aGlu spleen mod: qHTS Assay for Inhibitors and Activators of Human alpha-Glucosidase From Spleen Homogenate. Potency, µM (highest dose often 79.9 µM), for the others: at the highest dose activity change, negative = inhibition, usual class: inhibitors. 240,000 compounds, 0.006% hits. human spleen homogenate, 4-MU-alpha-glucoside fluorescence;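 further: potency means the concentration at half of the fitted maximal effect; 0% = enzyme with vehicle and -100% = no enzyme basal signal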
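Enzyme source: human spleen homogenate, 1 ug/well. Buffer 50 mM citric acid/K phosphate pH 5.0, 0.01% Tween-20. 4-MU-alpha-glucoside 1 mM; 37 C x 40 min; NaOH/glycine stop; fluorescence.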
GAA glycogen: qHTS Assay for Inhibitors and Activators of Human alpha-Glucosidase Cleavage of Glycogen; Potency, µM (doses to about 76.4 µM), for the others: top-dose activity change, negative = inhibition, hits mostly inhibitors; recombinant GAA, glycogen substrate, Amplex Red glucose oxidase fluorescence; Lysosomal alpha-glucosidase (Homo sapiens), P10253; 300,000 compounds, 0.38% hits;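 further: potency means the concentration at half of the fitted maximal effect; 0% = full enzyme reaction and -100% = no-enzyme basal signal; the screen sought inhibitors and activators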
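qHTS, 1536-well; enzyme 4 nM final; cpd up to 77 uM; substrate bovine liver glycogen 30 ug; 50 mM citrate/phosphate pH 5.0, 0.01% Tween-20; 37 C, 40 min; Amplex Red detection 45 min RT; Hill fit → AC50.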
GLA spleen mod: qHTS Assay for Inhibitors and Activators of Human alpha-Galactosidase From Spleen Homogenate | Potency, µM (titrated, usually from 80 µM), for inactives: at the highest dose activity change, negative = inhibition, hits mostly inhibitors | human spleen homogenate, 4MU-alpha-Gal fluorescence, 40 min | 240,000 compounds, 0.008% hits | Alpha-galactosidase A (Homo sapiens), P06280;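 further: potency means the concentration at half of the fitted maximal effect; 0% = enzyme with vehicle and -100% = no enzyme basal signal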
Target sequence (P06280 32-429 limits assumed): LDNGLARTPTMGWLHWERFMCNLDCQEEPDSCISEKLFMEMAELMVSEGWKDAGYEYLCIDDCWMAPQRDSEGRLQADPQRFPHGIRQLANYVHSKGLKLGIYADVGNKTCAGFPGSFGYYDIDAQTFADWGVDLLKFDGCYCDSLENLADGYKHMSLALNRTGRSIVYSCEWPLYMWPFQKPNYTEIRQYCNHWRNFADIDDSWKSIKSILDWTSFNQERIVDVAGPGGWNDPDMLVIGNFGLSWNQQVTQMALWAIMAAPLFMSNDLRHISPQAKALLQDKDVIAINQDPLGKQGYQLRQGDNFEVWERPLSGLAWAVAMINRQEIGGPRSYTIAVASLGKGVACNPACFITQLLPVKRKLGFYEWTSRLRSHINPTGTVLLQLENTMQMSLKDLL
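Human spleen homogenate (1 ug) was the enzyme source, with 4-methylumbelliferyl-alpha-D-galactopyranoside (1 mM final) in pH 5.0 citrate buffer with 0.01% Tween-20. Compounds were titrated; after 40 min at 37C, NaOH/glycine stop, 4-MU fluorescence read; AC50 from Hill fits.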
* hit, by the source's call; ? = inconclusive; nt = no result given; ! = repeats disagree; [ ] = another dose, or the depositor's remark. Only some compounds are listed: those with a hit (about 0.41% of all), similar ones and a draw of the others. The call rests on the fitted dose curve; in most records, active means well fitted curve in the direction sought with a large enough effect; inconclusive means small, poorly fitted or top-dose-only effect, or another doubt; inactive means no such curve, though single readings can be large; an effect the other way counts as inactive or inconclusive.

SMILES	N370S GC	GLA inh pH 4.5	GAA inh	aGlu spleen mod	GAA glycogen	GLA spleen mod
c1ccc2c(c1)Nc1ccccc1S2	-2%	17	2%[15.4 µM]	-3%	18µM*	-3%
CC(C)NCC(O)COc1cccc2[nH]ccc12 (configuration not stated)	8%	-3	-8%[15.4 µM]	0%	-2%	10µM*!
Cc1cc(C(=O)CS(=O)(=O)c2ccc(F)cc2)cc(C)c1OC(=O)N(C)C	4%	11	-1%	?	-5%	28µM*
COc1cc2c(cc1O)C(Cc1ccc(O)cc1)NCC2 (configuration not stated)	?	8	-30%	-8%	0%	-15%
C=CCN1CCc2cccc3c2[C@H]1Cc1ccc(O)c(O)c1-3	-12%	nt	nt	nt	6.3µM*	nt
CCSc1cc(C2C(C#N)=C(N)Oc3n[nH]c(C)c32)c(C)o1 (configuration not stated)	-6%	-4	-2%	-5%	-25%	7%
Oc1ccc(/C=N/NP(=S)(c2ccccc2)c2ccccc2)cc1O	2%	-27	-7%	-2%	16µM*	4%
Oc1cc2c(cc1O)[C@H]1c3ccccc3CN[C@@H]1CC2	-4%	8	-6%[15.4 µM]	7%	2.5µM*	-3%
Oc1ccc(/C=N/NP(=S)(c2ccccc2)c2ccccc2)c(O)c1O	nt	-8	?	-4%	16µM*	-2%
CC(C)NC[C@@H](O)COc1cccc2[nH]ccc12	11%	7	nt	11%	nt	8%
CC(=O)OCC[N+](C)(C)C	11%	2	-1%[15.4 µM]	2%	9.9µM*!	-12%
CCc1ccc(-n2nc(C)c3c2NC(=O)CSC3c2ccccc2C)cc1 (configuration not stated)	nt	nt	nt	nt	-10%[76.3 µM]	nt
CCCN1CCc2cc(O)cc3c2C1Cc1ccc(O)c(O)c1-3 (configuration not stated)	2%	-2	nt	-6%	nt	4%
Oc1ccccc1/C=N/NP(=S)(c1ccccc1)c1ccccc1	5%	-17	-7%	-1%	-3%	-12%
CC1CCCN(CC(=O)c2ccc(Cl)c(Cl)c2)C1 (configuration not stated)	-2%	-8	1%	9%	0%	7%
Cc1[nH]c2ccc(OC(F)(F)F)cc2c1CCNCc1ccc(Cl)cc1	?	nt	nt	nt	2%	nt
Cc1nc2ccc(Cl)cn2c1P(=S)(N1CCOCC1)N1CCOCC1	2%	-19	-5%	-17%	4%	-4%
CCOc1cccc(CNCCc2c(C)[nH]c3ccc(OC(F)(F)F)cc23)c1O	8.9µM*	nt	nt	nt	3%	nt
CN(C)C(=O)Oc1c(Cl)cc(Cl)c2ccccc12	-8%	-10	-8%	-5%	1%	1%
COc1ccc([N+](=O)[O-])cc1N=Cc1c(O)n(CCc2ccccc2)c(=O)n(C(C)C)c1=O	9%	-6	?	0%	-3%	-2%
Cc1onc(-c2ccccc2)c1C(=O)Nc1ccc(S(=O)(=O)N2CCCC2)cc1	-8%	-3	-2%	2%	14µM*	4%
Nc1ccc2c3c(cccc13)CC2	-3%	7	4%	-11%	25µM*	9%
Cc1[nH]c2ccc(OC(F)(F)F)cc2c1CCNCc1cccc([N+](=O)[O-])c1	16µM*	nt	nt	nt	-2%	nt
O=[N+]([O-])c1ccc2c3c(cccc13)CC2	3%	nt	nt	-1%	nt	26%
